Results filed as inconclusive are left out. Calls of active or inactive are those of the source. Unless noted, the call rests on the fitted dose curve; in most records, active means well fitted curve in the direction sought with a large enough effect; inconclusive means small, poorly fitted or top-dose-only effect, or another doubt; inactive means no such curve, though single readings can be large; an effect the other way counts as inactive or inconclusive.
What was measured:
[1] = target: ATP-dependent 6-phosphofructokinase (Trypanosoma brucei brucei) (UniProt O15648); experiment: qHTS Assay to Find Inhibitors of T. brucei phosphofructokinase: hit validation (AID 492961);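 further: luminescence reports ADP formed as PFK phosphorylates fructose-6-phosphate with ATP; on the % scale 0 is the no-effect control and ±100 the full control effect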
Sequence of ATP-dependent 6-phosphofructokinase (Trypanosoma brucei brucei) (O15648 whole entry, looked up): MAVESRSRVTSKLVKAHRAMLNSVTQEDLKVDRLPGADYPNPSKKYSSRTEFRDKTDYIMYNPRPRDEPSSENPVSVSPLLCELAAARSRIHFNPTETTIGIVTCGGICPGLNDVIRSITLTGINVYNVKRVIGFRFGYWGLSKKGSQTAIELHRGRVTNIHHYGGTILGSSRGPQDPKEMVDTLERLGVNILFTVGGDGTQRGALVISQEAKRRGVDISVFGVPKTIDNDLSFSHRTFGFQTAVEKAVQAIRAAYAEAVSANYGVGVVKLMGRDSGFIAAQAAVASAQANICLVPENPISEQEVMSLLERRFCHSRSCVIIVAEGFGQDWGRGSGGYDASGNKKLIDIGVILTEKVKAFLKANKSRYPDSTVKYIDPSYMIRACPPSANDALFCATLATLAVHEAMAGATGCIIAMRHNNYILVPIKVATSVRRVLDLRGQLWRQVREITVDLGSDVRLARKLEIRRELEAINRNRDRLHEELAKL
Outline: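 Measures ADP output of PFK (1.25 nM) at 0.1 mM ATP, 0.5 mM F6P, pH 8.0 TEA buffer with 5 mM MgCl2. No-enzyme wells define full inhibition; uninhibited enzyme wells define zero.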

[2] = target: Ubiquitin carboxyl-terminal hydrolase 1 (Homo sapiens) (UniProt O94782); experiment: Inhibitors of USP1/UAF1: Pilot qHTS (AID 504865);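 further: rhodamine fluorescence freed from ubiquitin-rhodamine substrate followed over time; top concentration of the series differs between compounds; on the % scale 0 is the no-effect control and ±100 the full control effect; nearly all actives have a fitted effect of over 35% in size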
Sequence of Ubiquitin carboxyl-terminal hydrolase 1 (Homo sapiens) (O94782 whole entry, looked up): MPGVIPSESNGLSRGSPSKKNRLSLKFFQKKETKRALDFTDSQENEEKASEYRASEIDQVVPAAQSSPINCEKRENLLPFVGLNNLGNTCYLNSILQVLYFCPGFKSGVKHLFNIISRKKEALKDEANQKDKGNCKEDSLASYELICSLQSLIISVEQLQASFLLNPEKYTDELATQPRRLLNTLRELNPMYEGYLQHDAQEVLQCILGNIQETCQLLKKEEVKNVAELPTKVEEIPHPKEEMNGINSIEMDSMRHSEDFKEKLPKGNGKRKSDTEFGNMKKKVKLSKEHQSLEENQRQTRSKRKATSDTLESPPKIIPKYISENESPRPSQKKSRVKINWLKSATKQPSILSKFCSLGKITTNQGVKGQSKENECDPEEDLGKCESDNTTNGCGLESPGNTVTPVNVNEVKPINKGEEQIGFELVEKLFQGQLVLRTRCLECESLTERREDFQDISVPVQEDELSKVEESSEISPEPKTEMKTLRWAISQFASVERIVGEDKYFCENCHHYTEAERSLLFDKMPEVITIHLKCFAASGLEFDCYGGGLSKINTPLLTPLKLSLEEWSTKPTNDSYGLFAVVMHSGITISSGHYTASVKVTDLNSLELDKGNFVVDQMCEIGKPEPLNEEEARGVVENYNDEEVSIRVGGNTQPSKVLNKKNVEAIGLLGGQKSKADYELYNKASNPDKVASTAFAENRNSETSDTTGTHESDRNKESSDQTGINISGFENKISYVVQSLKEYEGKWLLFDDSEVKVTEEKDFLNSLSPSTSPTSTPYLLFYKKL
Outline: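 In 50mM HEPES pH 7.8 containing 0.5mM EDTA, 1mM TCEP, 0.1 mg/ml BSA and 0.01% Tween-20, 1nM USP1/UAF1 is exposed to compound for 15 min, then Ub-Rho (150nM final) is added and fluorescence is read over time.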

[3] = target: Luciferin 4-monooxygenase (Photinus pyralis) (UniProt P08659); experiment: Biochemical firefly luciferase enzyme assay for NPC (AID 624030);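 further: purified P. pyralis luciferase at 10 nM with luciferin and ATP substrate; 0% = DMSO and -100% = full luciferase inhibition by PTC124 control; nearly all actives have a fitted effect of over 70% in size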
Sequence of Luciferin 4-monooxygenase (Photinus pyralis) (P08659 whole entry, looked up): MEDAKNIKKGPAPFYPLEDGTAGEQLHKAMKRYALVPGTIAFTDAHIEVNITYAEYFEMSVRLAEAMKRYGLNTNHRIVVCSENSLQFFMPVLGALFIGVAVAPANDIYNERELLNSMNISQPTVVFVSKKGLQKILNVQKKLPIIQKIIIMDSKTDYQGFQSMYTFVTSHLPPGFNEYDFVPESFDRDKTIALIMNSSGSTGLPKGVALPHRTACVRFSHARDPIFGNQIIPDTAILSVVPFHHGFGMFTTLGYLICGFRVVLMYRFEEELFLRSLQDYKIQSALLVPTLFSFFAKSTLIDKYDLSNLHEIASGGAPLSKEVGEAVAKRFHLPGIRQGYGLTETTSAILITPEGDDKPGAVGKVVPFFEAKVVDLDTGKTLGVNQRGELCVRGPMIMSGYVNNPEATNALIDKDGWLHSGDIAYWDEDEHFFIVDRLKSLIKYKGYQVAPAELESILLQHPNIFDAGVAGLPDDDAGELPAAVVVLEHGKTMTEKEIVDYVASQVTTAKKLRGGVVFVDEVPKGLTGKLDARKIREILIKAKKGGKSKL
Outline: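 Direct inhibition of firefly luciferase enzyme (10 nM final, 50 mM Tris Acetate) assessed by luminescence within 5 minutes. Percent activity scaled between DMSO and PTC124 positive control, with concentration-effect curves classified by fit quality and response.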

[4] = S16 Schwann cell viability assay (CellTiter-Glo assay) (AID 624031);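 further: native untransfected S16 rat Schwann cells; plate controls were DMSO-treated cells for no effect and cell-free wells for full effect; nearly all actives have a fitted effect of over 70% in size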
Outline: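 Counter-screen for cytotoxicity: parental S16 rat Schwann cells lacking the PMP22 reporters, treated 24 h with compound, viability from cellular ATP by CellTiter-Glo luminescence, normalized to DMSO (0%) and no-cell wells.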

[5] = S16 Schwann cell PMP22 intronic element firefly luciferase assay (AID 624032);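 further: plate controls were DMSO for no effect and PTC124 positive control mean for full effect; nearly all actives have a fitted effect of over 30% in size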
Outline: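 Luciferase reporter of PMP22 intronic-element expression in stably transfected S16 rat Schwann cells, read by ONE-Glo luminescence after 24 h compound exposure at 37 C. Activity scaled between DMSO (0%) and positive-control PTC124; concentration-effect curves quality-classified.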

[6] = S16 Schwann cell PMP22 intronic element beta-lactamase assay (AID 624044; calls by dose curve;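 further: 0% = DMSO and -100% = potassium clavulanate positive control; nearly all actives have a fitted effect of over 15% in size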); conditions: S16 rat Schwann cells, PMP22 element beta-lactamase FRET, 24 h; ratio activity, negative = inhibition: at 38.3 µM (top of the series)
Outline: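 Beta-lactamase reporter under a PMP22 intronic regulatory element in stable S16 rat Schwann cells; 24 h compound exposure. 460 nm blue signal normalized between DMSO (0%) and potassium clavulanate, with 535 nm FRET tracking viability; curves classed by r2 and response.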

[7] = qHTS profiling for inhibitors of Plasmodium falciparum proliferation (AID 504749);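 further: 0% = DMSO vehicle and full inhibition = artemisinin control; nearly all actives have a fitted effect of over 60% in size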; conditions: P. falciparum in erythrocytes, SYBR Green DNA, 72 h, at 28.7 µM (top of the series)
Outline: (§1)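 In a 72 h erythrocytic culture (37 C, humidified, 5% CO2) at 2.5% hematocrit and 0.3% starting parasitemia, compounds were tested; SYBR Green I in detergent lysis buffer stained parasite DNA overnight.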

3D7 = experiment: as above; conditions: P. falciparum in erythrocytes, SYBR Green DNA, 72 h; series mostly up to 28.7 µM
Outline: as §1

7G8 = experiment: as above; conditions: P. falciparum in erythrocytes, SYBR Green DNA, 72 h; series mostly up to 28.7 µM
Outline: as §1

AA1029 = experiment: as above; conditions: P. falciparum in erythrocytes, SYBR Green DNA, 72 h; series mostly up to 28.7 µM
Outline: as §1

AS120 = experiment: as above; conditions: P. falciparum in erythrocytes, SYBR Green DNA, 72 h; series mostly up to 28.7 µM
Outline: as §1

ATS189 = experiment: as above; conditions: P. falciparum in erythrocytes, SYBR Green DNA, 72 h; series mostly up to 28.7 µM
Outline: as §1

ATS95 = experiment: as above; conditions: P. falciparum in erythrocytes, SYBR Green DNA, 72 h; series mostly up to 28.7 µM
Outline: as §1

C2A = experiment: as above; conditions: P. falciparum in erythrocytes, SYBR Green DNA, 72 h; series mostly up to 28.7 µM
Outline: as §1

CP185 = experiment: as above; conditions: P. falciparum in erythrocytes, SYBR Green DNA, 72 h; series mostly up to 28.7 µM
Outline: as §1

CP191 = experiment: as above; conditions: P. falciparum in erythrocytes, SYBR Green DNA, 72 h; series mostly up to 28.7 µM
Outline: as §1

CP192 = experiment: as above; conditions: P. falciparum in erythrocytes, SYBR Green DNA, 72 h; series mostly up to 28.7 µM
Outline: as §1

CP194 = experiment: as above; conditions: P. falciparum in erythrocytes, SYBR Green DNA, 72 h; series mostly up to 28.7 µM
Outline: as §1

CP201 = experiment: as above; conditions: P. falciparum in erythrocytes, SYBR Green DNA, 72 h; series mostly up to 28.7 µM
Outline: as §1

CP203 = experiment: as above; conditions: P. falciparum in erythrocytes, SYBR Green DNA, 72 h; series mostly up to 28.7 µM
Outline: as §1

CP211 = experiment: as above; conditions: P. falciparum in erythrocytes, SYBR Green DNA, 72 h; series mostly up to 28.7 µM
Outline: as §1

CP215 = experiment: as above; conditions: P. falciparum in erythrocytes, SYBR Green DNA, 72 h; series mostly up to 28.7 µM
Outline: as §1

CP217 = experiment: as above; conditions: P. falciparum in erythrocytes, SYBR Green DNA, 72 h; series mostly up to 28.7 µM
Outline: as §1

CP237 = experiment: as above; conditions: P. falciparum in erythrocytes, SYBR Green DNA, 72 h; series mostly up to 28.7 µM
Outline: as §1

CP238 = experiment: as above; conditions: P. falciparum in erythrocytes, SYBR Green DNA, 72 h; series mostly up to 28.7 µM
Outline: as §1

CP247 = experiment: as above; conditions: P. falciparum in erythrocytes, SYBR Green DNA, 72 h; series mostly up to 28.7 µM
Outline: as §1

CP250 = experiment: as above; conditions: P. falciparum in erythrocytes, SYBR Green DNA, 72 h; series mostly up to 28.7 µM
Outline: as §1

CP252 = experiment: as above; conditions: P. falciparum in erythrocytes, SYBR Green DNA, 72 h; series mostly up to 28.7 µM
Outline: as §1

CP256 = experiment: as above; conditions: P. falciparum in erythrocytes, SYBR Green DNA, 72 h; series mostly up to 28.7 µM
Outline: as §1

CP260 = experiment: as above; conditions: P. falciparum in erythrocytes, SYBR Green DNA, 72 h; series mostly up to 28.7 µM
Outline: as §1

CP262 = experiment: as above; conditions: P. falciparum in erythrocytes, SYBR Green DNA, 72 h; series mostly up to 28.7 µM
Outline: as §1

CP265 = experiment: as above; conditions: P. falciparum in erythrocytes, SYBR Green DNA, 72 h; series mostly up to 28.7 µM
Outline: as §1

CP266 = experiment: as above; conditions: P. falciparum in erythrocytes, SYBR Green DNA, 72 h; series mostly up to 28.7 µM
Outline: as §1

CP268 = experiment: as above; conditions: P. falciparum in erythrocytes, SYBR Green DNA, 72 h; series mostly up to 28.7 µM
Outline: as §1

CP269 = experiment: as above; conditions: P. falciparum in erythrocytes, SYBR Green DNA, 72 h; series mostly up to 28.7 µM
Outline: as §1

CP286 = experiment: as above; conditions: P. falciparum in erythrocytes, SYBR Green DNA, 72 h; series mostly up to 28.7 µM
Outline: as §1

CP291 = experiment: as above; conditions: P. falciparum in erythrocytes, SYBR Green DNA, 72 h; series mostly up to 28.7 µM
Outline: as §1

CP297 = experiment: as above; conditions: P. falciparum in erythrocytes, SYBR Green DNA, 72 h; series mostly up to 28.7 µM
Outline: as §1

CP305 = experiment: as above; conditions: P. falciparum in erythrocytes, SYBR Green DNA, 72 h; series mostly up to 28.7 µM
Outline: as §1

CP315 = experiment: as above; conditions: P. falciparum in erythrocytes, SYBR Green DNA, 72 h; series mostly up to 28.7 µM
Outline: as §1

CP325 = experiment: as above; conditions: P. falciparum in erythrocytes, SYBR Green DNA, 72 h; series mostly up to 28.7 µM
Outline: as §1

CP329 = experiment: as above; conditions: P. falciparum in erythrocytes, SYBR Green DNA, 72 h; series mostly up to 28.7 µM
Outline: as §1

CP335 = experiment: as above; conditions: P. falciparum in erythrocytes, SYBR Green DNA, 72 h; series mostly up to 28.7 µM
Outline: as §1

DFO2036 = experiment: as above; conditions: P. falciparum in erythrocytes, SYBR Green DNA, 72 h; series mostly up to 28.7 µM
Outline: as §1

DIV14 = experiment: as above; conditions: P. falciparum in erythrocytes, SYBR Green DNA, 72 h; series mostly up to 28.7 µM
Outline: as §1

DIV17 = experiment: as above; conditions: P. falciparum in erythrocytes, SYBR Green DNA, 72 h; series mostly up to 28.7 µM
Outline: as §1

DIV30 = experiment: as above; conditions: P. falciparum in erythrocytes, SYBR Green DNA, 72 h; series mostly up to 28.7 µM
Outline: as §1

Dd2 = experiment: as above; conditions: P. falciparum in erythrocytes, SYBR Green DNA, 72 h; series mostly up to 28.7 µM
Outline: as §1

ECU = experiment: as above; conditions: P. falciparum in erythrocytes, SYBR Green DNA, 72 h; series mostly up to 28.7 µM
Outline: as §1

FAB9 = experiment: as above; conditions: P. falciparum in erythrocytes, SYBR Green DNA, 72 h; series mostly up to 28.7 µM
Outline: as §1

GB4 = experiment: as above; conditions: P. falciparum in erythrocytes, SYBR Green DNA, 72 h; series mostly up to 28.7 µM
Outline: as §1

HB3 = experiment: as above; conditions: P. falciparum in erythrocytes, SYBR Green DNA, 72 h; series mostly up to 28.7 µM
Outline: as §1

ICS = experiment: as above; conditions: P. falciparum in erythrocytes, SYBR Green DNA, 72 h; series mostly up to 28.7 µM
Outline: as §1

JCK = experiment: as above; conditions: P. falciparum in erythrocytes, SYBR Green DNA, 72 h; series mostly up to 28.7 µM
Outline: as §1

N140 = experiment: as above; conditions: P. falciparum in erythrocytes, SYBR Green DNA, 72 h; series mostly up to 28.7 µM
Outline: as §1

P93_24 = experiment: as above; conditions: P. falciparum in erythrocytes, SYBR Green DNA, 72 h; series mostly up to 28.7 µM
Outline: as §1

P94_40 = experiment: as above; conditions: P. falciparum in erythrocytes, SYBR Green DNA, 72 h; series mostly up to 28.7 µM
Outline: as §1

PAD = experiment: as above; conditions: P. falciparum in erythrocytes, SYBR Green DNA, 72 h; series mostly up to 28.7 µM
Outline: as §1

PC15 = experiment: as above; conditions: P. falciparum in erythrocytes, SYBR Green DNA, 72 h; series mostly up to 28.7 µM
Outline: as §1

PC26 = experiment: as above; conditions: P. falciparum in erythrocytes, SYBR Green DNA, 72 h; series mostly up to 28.7 µM
Outline: as §1

PC49 = experiment: as above; conditions: P. falciparum in erythrocytes, SYBR Green DNA, 72 h; series mostly up to 28.7 µM
Outline: as §1

SC27B = experiment: as above; conditions: P. falciparum in erythrocytes, SYBR Green DNA, 72 h; series mostly up to 28.7 µM
Outline: as §1

TAB109 = experiment: as above; conditions: P. falciparum in erythrocytes, SYBR Green DNA, 72 h; series mostly up to 28.7 µM
Outline: as §1

TAB113 = experiment: as above; conditions: P. falciparum in erythrocytes, SYBR Green DNA, 72 h; series mostly up to 28.7 µM
Outline: as §1

TAB165 = experiment: as above; conditions: P. falciparum in erythrocytes, SYBR Green DNA, 72 h; series mostly up to 28.7 µM
Outline: as §1

W2 = experiment: as above; conditions: P. falciparum in erythrocytes, SYBR Green DNA, 72 h; series mostly up to 28.7 µM
Outline: as §1

O=c1ccn(C2OC(COP(=O)(O)OC3C(CO)OC(n4ccc(=O)[nH]c4=O)C3O)C(O)C2O)c(=O)[nH]1 (configuration not stated)
inactive: Potency [1] | Potency [2] | Potency [3] | Potency [4] | Potency [5] | Potency [6] | activity, negative = inhibition ([7]; parasite line A) 0.515% | activity, negative = inhibition ([7]; parasite line B) 10.1% | Potency (3D7) | Potency (7G8) | Potency (AA1029) | Potency (AS120) | Potency (ATS189) | Potency (ATS95) | Potency (C2A) | Potency (CP185) | Potency (CP191) | Potency (CP192) | Potency (CP194) | Potency (CP201) | Potency (CP203) | Potency (CP211) | Potency (CP215) | Potency (CP217) | Potency (CP237) | Potency (CP238) | Potency (CP247) | Potency (CP250) | Potency (CP252) | Potency (CP256) | Potency (CP260) | Potency (CP262) | Potency (CP265) | Potency (CP266) | Potency (CP268) | Potency (CP269) | Potency (CP286) | Potency (CP291) | Potency (CP297) | Potency (CP305) | Potency (CP315) | Potency (CP325) | Potency (CP329) | Potency (CP335) | Potency (DFO2036) | Potency (DIV14) | Potency (DIV17) | Potency (DIV30) | Potency (Dd2) | Potency (ECU) | Potency (FAB9) | Potency (GB4) | Potency (HB3) | Potency (ICS) | Potency (JCK) | Potency (N140) | Potency (P93_24) | Potency (P94_40) | Potency (PAD) | Potency (PC15) | Potency (PC26) | Potency (PC49) | Potency (SC27B) | Potency (TAB109) | Potency (TAB113) | Potency (TAB165) | Potency (W2)

Source: PubChem BioAssay (NCATS)
